ELG1 genotox = inducers of genotoxicity in HEK293T ELG1-luciferase cells. HEK293T ELG1-luciferase reporter, luminescence, 16 h. Potency, µM (titrated, usually from 46 µM), inactives show top-dose activity change, positive = activation, hits mostly activators. actives 1.3% (n = 330,000). AID 504466; note: % of control where 0% means no effect; nearly all actives have a fitted effect of over 60% in size
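16 hr compound incubation (37 °C, 5% CO2) of HEK293T cells carrying luciferase-tagged ELG1; luciferase then measured by ONE-Glo luminescence after 30 min at RT.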
FLuc counter = counter-screen for miR-21 project: firefly luciferase inhibitors or activators | Potency, µM (titrated, usually from 57.5 µM), for inactives: top-dose activity change, negative = inhibition, most hits filed as inhibitors | actives 6.9% (n = 360,000) | P08659 | purified FLuc, Km substrates, luminescence inhibition | AID 588342;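 note: plate controls were vehicle for no effect and reference inhibitor for full effect; nearly all actives have a fitted effect of over 55% in size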
Target sequence (P08659 whole entry, looked up): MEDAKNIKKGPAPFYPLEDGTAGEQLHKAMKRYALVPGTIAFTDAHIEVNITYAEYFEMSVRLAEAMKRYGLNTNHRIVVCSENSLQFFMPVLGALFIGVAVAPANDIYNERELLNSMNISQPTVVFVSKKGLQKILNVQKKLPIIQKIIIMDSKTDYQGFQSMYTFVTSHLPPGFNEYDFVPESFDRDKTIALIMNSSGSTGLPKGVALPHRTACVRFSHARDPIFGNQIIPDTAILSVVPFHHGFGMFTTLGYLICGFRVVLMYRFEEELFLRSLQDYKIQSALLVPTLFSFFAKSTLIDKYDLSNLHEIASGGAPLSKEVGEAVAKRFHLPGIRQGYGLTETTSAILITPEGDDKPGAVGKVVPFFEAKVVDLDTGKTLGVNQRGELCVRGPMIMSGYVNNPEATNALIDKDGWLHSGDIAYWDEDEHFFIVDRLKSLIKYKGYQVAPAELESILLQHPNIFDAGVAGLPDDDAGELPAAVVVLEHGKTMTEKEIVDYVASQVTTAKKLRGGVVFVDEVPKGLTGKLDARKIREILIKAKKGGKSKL
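Purified P. pyralis luciferase (10nM final) with 10uM D-luciferin and 10uM ATP (Km levels) in 50mM Tris acetate pH 7.5, 10mM Mg acetate, 0.01% Tween-20, 0.05% BSA; qHTS 6-point titration, ~60 µM downward; luminescence read.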
Rab9 prom act = Rab9 promoter activation | Huh7 Rab9 promoter-luciferase reporter, luminescence, 24 h | Potency, µM (series often up to 9.22 µM), inactives show at the highest dose activation, negative = inhibition, most hits filed as activators | actives 2.8% (n = 320,000) | AID 485297; note: % of control where 0% means no effect; nearly all actives have a fitted effect of over 60% in size
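Cell-based reporter: Huh7 stable for Rab9 promoter-driven luciferase, plated in reduced-serum medium with 10% FBS at 1500 cells/well, compound-treated 24 h at 37 °C, luminescence read after 10 min reagent.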
SMN2 splice up = SMN2 splice variant enhancement; Potency, µM (titrated, usually from 46.1 µM), inactives show top-dose activity change, positive = activation, hits mostly activators; actives 2.8% (n = 210,000); AID 1458; HEK293 SMN2-luciferase splicing reporter, luminescence, 30-36 h; note: % of control where 0% means no effect; nearly all actives have a fitted effect of over 55% in size
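HEK293 cells carry an SMN2 […]–luciferase reporter in which exon 7 inclusion puts luciferase in frame. Cells were plated 10-12 h before compound addition, then incubated 30-36 h at 37C. ONE-Glo luminescence was read; sodium butyrate at 4.5 mM final served as control.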
NPC1 promoter act = activates the NPC1 promoter; Huh7 NPC1 promoter luciferase reporter, 24 h; Potency, µM (series often up to 9.22 µM), without a hit: at the top dose activation, most hits filed as activators; actives 2.4% (n = 320,000); AID 485313; note: % of control where 0% means no effect; nearly all actives have a fitted effect of over 60% in size
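Luminescence from an NPC1 promoter-driven luciferase reporter in stably transfected Huh7 cells was measured after 24 h compound treatment at 37 °C, followed by 10 min ambient incubation with luciferase detection reagent.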
* = called active by the depositor; ? = inconclusive; · = not tested or not shown; [ ] = remark or other dose. Compounds with a hit are over-represented: about 7.5% of the library has one in this group of screens. Calls come from the whole dose curve; as a rule, active = well fitted curve in the direction sought with a large enough effect; inconclusive = small, poorly fitted or top-dose-only effect, or another doubt; inactive = no such curve, though single readings can be large; an effect the other way counts as inactive or inconclusive. Potency is the fitted concentration of half-maximal effect.

SMILES	ELG1 genotox	FLuc counter	Rab9 prom act	SMN2 splice up	NPC1 promoter act
CCOc1ccccc1C1C(C(=O)Nc2ccccc2)=C(C)Nc2c(C(=O)Nc3ccc(F)cc3)cnn21 (configuration not stated)	·	-2%	·	11%	·
CCOC(=O)C(C)Oc1cccc2c(=O)n(CC(=O)NCc3ccccc3)ccc12 (configuration not stated)	13%	6%	-22%	·	-7%
COC(=O)c1ccc(-c2nc3ccccc3[nH]2)cc1	?	1.7µM*	0.5µM*	8.9µM*	0.71µM*
Cc1onc(-c2ccccc2)c1C(=O)Nc1ccc2c(c1)OCO2	-4%	1%	-1%	-10%	5%
Nc1c(C(=O)NC2CCCC2)c2nc3ccccc3nc2n1N	2%	17µM*	6%	·	13%
O=c1oc(-c2ccccc2)nc2sc3c(c12)CCCC3	23%	1.2µM*	?	?	24%
Cc1ccc(/C=C/c2nnc(-c3ccccc3)o2)cc1	?	5.4µM*	1.1µM*	?	0.89µM*
CCOc1ccc2nc(NC(=O)c3ccoc3C)sc2c1	?	0.48µM*	0.5µM*	2.5µM*	0.56µM*
Cc1ccc(S(=O)(=O)NCC(=O)N(CC(=O)NCc2ccco2)Cc2ccccc2)cc1	0%	0%	0%	·	0%
Cc1ccc(-c2nc(CS(=O)(=O)CC(=O)NC3CCC(C)CC3)c(C)o2)cc1 (configuration not stated)	-5%	-1%	-3%	·	1%
COc1cc(/C=N/NC(=O)c2cccc(NC(=O)c3ccccc3)c2)ccc1O	-8%	9.5µM*	20%	·	16%
Cc1ccc(C)c(OCc2nnc(N)s2)c1	0%	-16%	-2%	12%	0%
Nc1nc2ccc(NC(=O)c3ccco3)cc2s1	?	15µM*	?	·	?
O=C(CSc1nnc2n1CCCCC2)Nc1ccc(N2CCOCC2)cc1	2%	17µM*	-2%	·	1%
COc1ccc(-c2nc(C#N)c(NCCc3ccccc3)o2)cc1OC	8.2µM*	6.7µM*	?	16µM*	?
O=C(c1ccco1)c1coc2c1cc(O)c1ccccc12	?	?	?	4%	29%
Cc1ccccc1C(=O)Nc1ccc(C(=O)N/N=C/c2ccccn2)cc1	0%	-4%	0%	·	-3%
COc1cc(CNc2ncn[nH]2)ccc1OCc1cccc(C)c1	?	19µM*	?	·	?
CCOC(=O)Cc1csc(NC(=O)COc2c(C)cccc2C)n1	-2%	?	-3%	0%	1%
CN(C)C(=S)NC1(C)CCS(=O)(=O)C1 (configuration not stated)	4%	11%	-5%	4%	1%
COCCCNC(=O)C1CCCN(c2nn3cc(-c4ccc(C)cc4)nc3s2)C1 (configuration not stated)	·	8.5µM*	·	·	·
Cc1nc(-c2ccc([N+](=O)[O-])cc2)sc1C(=O)O	?	27µM*	?	·	24%
Cc1cc2sc3ccccc3c(=O)c2c(C)c1O	15%	8.5µM*	21%	·	16%
O=C(NCc1ccccc1)c1cc(=O)c2ccccc2o1	-5%	0%	-1%	-6%	-1%
N#Cc1nc(-c2ccc(F)cc2)oc1NCCCn1ccnc1	7%	-17%	26%	27%	13%
SMILES	ELG1 genotox	FLuc counter	Rab9 prom act	SMN2 splice up	NPC1 promoter act
COc1ccc2nc(NC(=O)CCc3cc(OC)c(OC)c(OC)c3)sc2c1	-12%	2%	-2%	-13%	-5%
COc1ccccc1N1CCN(C(=O)c2cn(C)c3ccc(S(=O)(=O)N(C)C4CCCCC4)cc3c2=O)CC1	·	4%	·	6%	·
Cc1cc(C(=O)COC(=O)c2ccc(O)cc2)c(C)n1CC1CCCO1 (configuration not stated)	?	4.8µM*	4µM*	23%	1.8µM*
CCOc1ccc(NC(=O)COC(=O)c2cc(S(=O)(=O)N3CCCC3)ccc2C)cc1	1%	?	-3%	·	-3%
CS(=O)(=O)NNC(=O)Cn1nnc(-c2cc(C(F)(F)F)cc(C(F)(F)F)c2)n1	-1%	0%	-4%	·	1%
CC(C)NS(=O)(=O)c1ccc2nc(NC(=O)c3cncc(Br)c3)sc2c1	·	19µM*	·	·	·
